# In PubChem BioAssay AID1788 (Vanderbilt High Throughput Screening Facility, 2009):
# The source made the active and inactive calls. No rule for the calls is given here.
# Test system: Platelet Activating Factor (PAF) (human)
# Experiment: PubChem AID 1788
# Settings: MDS Pharma lead profiling panel, radioligand binding, at 10 µM, stronger effect = higher value
smiles,measurement,value
CCOC(=O)N1CCC(NCCNC(=O)c2ccccc2C)CC1,inhibition,0% (inactive)
